# Reference: ChEMBL document CHEMBL4513216, “Probing the Open Global Health Chemical Diversity Library for Multistage-Active Starting Points for Next-Generation Antimalarials” (ACS Infect Dis, 2020)
# The whole screen tested about 69,000 compounds, of which about 8,600 (12%) showed an effect of 50% or more. Many of the other results were omitted from the sample, so strong results are more common in it than they were.
# System: Plasmodium berghei
# Experiment: Screen against P. berghei liver stage (PbLuc), transformed with Luciferase, at 10uM
# Format: functional, HepG2
# Details: tested at 10 uM
row,SMILES,INHIBITION
1,CC(C)Cn1cncc1-c1nc2c([nH]1)CC(C)(C)CNC2=O,-109%
2,Cc1cnc(CNC(=O)[C@@]23CCO[C@@H]2CCNC3)cn1,49.4%
3,COCC1c2c(cnn2C)CCN1C(=O)c1cccn1C (stereo not given),46.6%
4,COc1ccccc1C(=O)NC(CC(=O)O)c1cccs1 (stereo not given),-9.14%
5,O=C(c1ccc(Cl)cc1)N1CCCn2nnc(Cn3cccn3)c2C1,10.8%
6,CC(C)(C)C(=O)NCCn1ccc(-c2ccncc2)n1,11.9%
7,COc1cccc(CN(Cc2ncc[nH]2)Cc2ccco2)c1,28.3%
8,CN(C)C[C@@H]1C[C@@H]2CN(Cc3nccn3C)CC[C@@H]2N1CC1CC1,51.2%
9,CCc1nc(C2CCCN2C(=O)c2ccc(N(C)C)nn2)no1 (stereo not given),24.295%
10,Cc1ccc(N2CCCC3(COCCN(c4ncccn4)C3)C2)nn1 (stereo not given),-37.9%
11,CC(C)c1nc2n(n1)CC(NCc1cc3ccccc3o1)CC2 (stereo not given),43.2%
12,CSCC[C@H](N)c1nnc(SCc2cc(C)ccc2C)o1,12.5%
13,CC(=O)c1ccc(OCC(=O)NS(=O)(=O)c2cccnc2)cc1,35.9%
14,Cc1nccc([C@@H]2C[C@@H]3CCN(Cc4c(C)noc4C)C[C@H]3O2)n1,67.2%
15,Cc1c(NCc2cccnc2)cccc1C(=O)N1CCC(N(C)C)C1 (stereo not given),24.4%
16,CCOC(=O)CNC(=O)c1cc(-c2ccccc2)nc2ncnn12,-5.22%
17,CN(Cc1cnn(C)c1)CC1CCCN1c1cccnn1 (stereo not given),5.7%
18,Cn1cc(NC(=O)N2CCCC2c2ccccn2)ccc1=O (stereo not given),-80.7%
19,CC(C)n1ccnc1CN1CCOC(CC2CCCCC2)C1 (stereo not given),50%
20,COc1ccc(Cc2cccc(C3CCN(C)CC3)n2)cc1,43.8%
21,N#CCSCC(=O)NCC1CCCCC1,18.6%
22,CCS(=O)(=O)Nc1ccn(Cc2c(F)cccc2Cl)n1,-39.5%
23,CCn1cc(S(=O)(=O)N2CCN(S(=O)(=O)c3ccc(Br)s3)CC2)cn1,41%
24,CCc1ccc2nc(C)cc(C(=O)N3C[C@H]4CCC[C@@]4(CO)C3)c2c1,25.5%
25,Cc1cc(C)n(CCC(=O)N2CCCC(c3nc(C(C)C)no3)C2)n1 (stereo not given),30.8%
26,CN1CC(C(=O)NCc2cccnc2-n2cccn2)CC1=O (stereo not given),-37.7%
27,Cc1cn(-c2ccccc2)nc1NS(=O)(=O)c1ccc(C(=O)O)cc1F,-20%

row,SMILES,INHIBITION
1,CN1CCCC(c2cccc(Cc3ccccc3Cl)n2)C1 (stereo not given),51.7%
2,Cc1nc(NCCN2CCCC2=O)cc(C2CN(C)CCO2)n1 (stereo not given),-17.9%
3,CN(c1ccncn1)C1CC2(CCN(C(=O)c3cncs3)C2)C1 (stereo not given),32.3%
4,COCCN1CCCC1Cn1nc(C)cc1C (stereo not given),32.3%
5,CCn1c(C)nnc1SCCn1cc(-c2ncc[nH]2)nn1,7.1%
6,Cc1cc(C)nc(N2CCC(C(=O)Nc3n[nH]c(CC(C)C)n3)CC2)n1,4.93%
7,Cc1ncsc1CCC(=O)N(C)Cc1nc2ccccc2n1C,14.6%
8,O=C(c1cccnc1)N1CCC2(CC1)CCN(c1ccsc1)C2=O,16.6%
9,CCOc1ccc(C#N)cc1NCC(=O)OC,-38.7%
10,Cc1ccc(-c2cc(CNCCn3cc(C)cn3)on2)cc1,60.4%
11,Cc1noc(C)c1CC(=O)N1CCCC(Cc2ccccn2)C1 (stereo not given),-0.6%
12,Cc1cc(F)ccc1CNCc1cccc(C(=O)N2CCCC2)c1,7.67%
13,CC(=O)N1CCCN(C(=O)NC(C)c2csc3ccccc23)CC1 (stereo not given),21.8%
14,O=C1CO[C@@H]2CN(Cc3cccs3)C[C@H]2N1Cc1ccncc1,14.2%
15,CC1(C)CNC(=O)c2nc(CCN3CCCCC3CO)[nH]c2C1 (stereo not given),24.4%
16,CN(C(=O)CN1CCC(NC(=O)c2cccs2)CC1)c1ccccc1,16.9%
17,COc1ccnc(N2CCN(C(=O)Cc3ccsc3)CC2)n1,-47.6%
18,CC(C)=CCC1(C(=O)O)CCCN(c2ccnc(N)n2)C1 (stereo not given),15%
19,O=C(Nc1nc(-c2ccccc2)ns1)N1CC[C@H](O)C1,9.79%
20,Cc1nnc(CN(C)Cc2ccc(C(=O)Nc3sccc3C#N)cc2)o1,15.9%
21,Cc1ccc(S(=O)(=O)N2CC[C@@H]3C[C@H](NC(=O)c4[nH]ncc4Br)[C@@H]32)cc1,35.9%
22,O=C(CCCn1cncn1)NC1(c2cccc(Br)c2)CC1,27.5%
23,Cc1cc(C(=O)N2CCCC(c3nc(C)no3)C2)on1 (stereo not given),20%
24,Cc1c(C2c3nc[nH]c3CCN2CCOCc2ccccc2)cnn1C (stereo not given),27.5%
25,O=C(c1ccc2[nH]nnc2c1)N1CC[C@H](O)[C@]2(CCCO2)C1,1.62%
26,OCC1N(Cc2ccco2)C2CCC1(O)CC2 (stereo not given),32.8%
27,Cc1ccc(CN(Cc2ccccn2)C(=O)CCC2CCCN(C)C2)s1 (stereo not given),49%

row,SMILES,INHIBITION
1,Cc1ccc(CN(C)c2nccc(-c3cn(C)nc3C)n2)o1,50.7%
2,O=C1CN(c2ccc(CNC(=O)NCCO)cc2)CCN1,52.5%
3,Cc1csc(CNC(=O)N(C)Cc2ccc([S+](C)[O-])cc2)n1 (stereo not given),20.6%
4,COCCN1CC[C@]2(CN(C(=O)c3cccs3)C[C@H]2C)C1=O,22.4%
5,CCOCCN1CCN(CCC(=O)N2CCCCC2)CC1C (stereo not given),-10.1%
6,CCc1ncc2c(n1)CN(Cc1nc(-c3ccoc3)no1)CC2,27.8%
7,O=C(Cc1ccc(F)cc1)N1CCCCC1c1ccn2ccnc2n1 (stereo not given),7.39%
8,CCN1CCC(CC(=O)NCCc2nc(O)cc(O)n2)CC1,-16.3%
9,CC(C)(CO)Nc1cc(-c2cn[nH]c2)ncn1,56%
10,NC(=O)c1cc(CC2CCCN(c3cnccn3)C2)ncn1 (stereo not given),-32.7%
11,CCCN1CCCN(C(=O)Nc2ccc3c(c2)OCO3)CC1,-42.1%
12,Cc1ccc(C#N)c(N2CCC3(CCCN(C4CCOCC4)C3=O)C2)n1 (stereo not given),-20.8%
13,O=C(NCc1ccccc1CN1CCOCC1)c1ccc(Br)cc1F,62.3%
14,O=C(Cc1ccccc1Cl)Nc1cc(N2CCCC2)ncn1,-12.1%
15,OC(CNc1nc(C2CCCC2)nc2c1CCNCC2)C(F)(F)F (stereo not given),52.1%
16,Cc1ccc(CN2C[C@H](OCC3CCOCC3)[C@H]3COC[C@H]32)o1,-59.9%
17,CN1CCN(CCCN(C)S(=O)(=O)C2CCCCC2)CC1,43.2%
18,CCN(CC)S(=O)(=O)NCCc1cc(C)ccc1OC,-12.9%
19,CC(C)C(C)(C#N)NC(=O)CN1CCCN(Cc2ccccc2F)CC1 (stereo not given),82.4%
20,CSc1ccc(C(=O)N2CCOCC2c2c(C)n[nH]c2C)o1 (stereo not given),57.45%
21,CS(=O)(=O)N1C[C@H]2CC[C@@H](C1)N(C(=O)Cn1ccc3ccccc31)C2,-7.98%
22,O=C(C1CCCCC1)N1CCC2(CC1)CNCc1ccccc12,61.5%
23,COc1ccc(C)cc1Nc1nc2c(C)nn(C)c2c(=O)n1C,-2.13%
24,CCn1cc(C(=O)N2CCOC(c3nc(-c4cccs4)no3)C2)cn1 (stereo not given),73.8%
25,O=C(CC1=CSC2=NCCCN12)N1CCCCC1c1cccc(F)c1 (stereo not given),32.3%
26,CSc1ccc(C(C(=O)O)N2CCC(C(=O)N3CCCC3)CC2)cc1 (stereo not given),43.9%
27,CCN1CCN(c2ncc3c(=O)n(Cc4ccco4)ccc3n2)CC1,67.5%

row,SMILES,INHIBITION
1,CNC(=O)C1Cn2ccnc2C2(CCN(Cc3c(C)noc3C)CC2)O1 (stereo not given),3.11%
2,CN(Cc1ccccn1)C1COC2(CCN(Cc3cccnc3)CC2)C1 (stereo not given),38.1%
3,O=C(CN1C(=O)CCC1=O)N1CCOCC1,59.8%
4,CCOc1cc(F)ccc1NC(=O)NCC(c1cnn(C)c1)N(C)C (stereo not given),44.9%
5,O=C(O)c1cc(-c2cncnc2)cc(S(=O)(=O)N2CCCCCC2)c1,-8%
6,Cc1cc(CSC2CCCN(c3cnn(C)c3)C2=O)no1 (stereo not given),30.5%
7,COc1cc(C(C)NCc2ncccc2C)ccc1SC(F)F (stereo not given),66.2%
8,CCCSCC(=O)Nc1ncn(CC(=O)NCc2ccccc2)n1,12.2%
9,C=Cc1ccc(CN2CCCC3(CNC(=O)c4ccccc4O3)C2)cc1 (stereo not given),29.2%
10,CN(C)C(=O)CNC(=O)c1ccc2ccc(N(C)CC3CC3)n2c1,26%
11,CN(C)S(=O)(=O)N1CCOC(c2cccc(-c3cncnc3)n2)C1 (stereo not given),13%
12,O=C(N1CCCC1)N1CCc2onc(COc3cccnc3)c2C1,20.6%
13,CC(C)(C)c1cc(NC(=O)CN2CCC(N3CCNC3=O)CC2)on1,3.73%
14,O=C(O)[C@@H]1CN(C(=O)CCC(F)(F)F)C[C@H]1c1ccncc1,11.6%
15,CCOCCN(CCOCC)c1nc(C)nc2sccc12,69.7%
16,COc1ccccc1-c1nccnc1C1CCN(C(C)=O)CC1,10%
17,CCc1nccn1CCCNc1nccc(-c2c(C)nn(C)c2C)n1,65.2%
18,CC(C)c1noc(CCNC(=O)NCC2COc3ccccc3O2)n1 (stereo not given),7.24%
19,O=C(c1ncccc1O)N1CCN(Cc2ccco2)C(CCO)C1 (stereo not given),17%
20,O=c1c2cn[nH]c2nc(SCCN2CCCC2)n1-c1ccccc1,17.7%
21,CCC(COC)NC(=O)N1CCC(n2ccc(C(F)(F)F)n2)CC1 (stereo not given),-15.1%
22,O=C(O)c1ccn(-c2ccccc2NC(=O)c2ccccc2Cl)n1,4.1%
23,COc1ccc(CN2CCN(Cc3nccn3C)C(C)C2)cc1F (stereo not given),-85.6%
24,CCc1nnsc1C(=O)NC1CCN(c2ccccn2)CC1,-7.9%
